High-throughput results from PubChem BioAssay.
This is a sample that favours compounds with a hit; in the whole collection about 0.85% have one here.
ZTA counter – counter-screen for EBNA-1 inhibitors: inhibitors of Epstein-Barr virus ZTA; P03206; ZTA-DNA binding, fluorescence polarization; inhibition, % at 11 µM; actives 0.15% (n = 320,000); in the data active means inhibition above about 33%
eLon inh – E. coli protease La inhibition; P0A9M0; purified E. coli Lon protease, fluorescence polarization; inhibition, % at 7.94 µM; actives 0.42% (n = 360,000); AID 602123; in the data active means inhibition above about 13%, passing the limit was not always enough;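 further: 0% = enzyme with probe and DMSO and 100% = no enzyme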
LANA DNA inh – KSHV C-LANA DNA binding inhibition | MBP-C-LANA/FAM-LBS DNA binding, fluorescence polarization | inhibition, % at 9 µM | actives 0.078% (n = 340,000);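 active means highest replicate inhibition at or above 60% at 9 µM, even if other replicates fall short; inactive means all replicates below 60% inhibition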;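 further: 0% = neutral control wells and 100% = 4 µM acridine orange control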
Keap1-Nrf2 PPI – Keap1-Nrf2 (human) interaction inhibition; Q14145; Keap1 Kelch-Nrf2 peptide fluorescence polarization, 1536-well; inhibition, % at 9.4 µM; actives 0.15% (n = 340,000); AID 504523; in the data active means inhibition above about 12%; inconclusive means no clear call, values can overlap the other calls; inactive means below about 7.3%;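 further: human Keap1 Kelch domain with fluorescein labeled Nrf2 9mer peptide probe; 0% = neutral control wells and 100% = peptide positive control; higher means more block of Keap1 binding to Nrf2 peptide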
Target sequence (Q14145 whole entry, looked up, the tested form may be a part): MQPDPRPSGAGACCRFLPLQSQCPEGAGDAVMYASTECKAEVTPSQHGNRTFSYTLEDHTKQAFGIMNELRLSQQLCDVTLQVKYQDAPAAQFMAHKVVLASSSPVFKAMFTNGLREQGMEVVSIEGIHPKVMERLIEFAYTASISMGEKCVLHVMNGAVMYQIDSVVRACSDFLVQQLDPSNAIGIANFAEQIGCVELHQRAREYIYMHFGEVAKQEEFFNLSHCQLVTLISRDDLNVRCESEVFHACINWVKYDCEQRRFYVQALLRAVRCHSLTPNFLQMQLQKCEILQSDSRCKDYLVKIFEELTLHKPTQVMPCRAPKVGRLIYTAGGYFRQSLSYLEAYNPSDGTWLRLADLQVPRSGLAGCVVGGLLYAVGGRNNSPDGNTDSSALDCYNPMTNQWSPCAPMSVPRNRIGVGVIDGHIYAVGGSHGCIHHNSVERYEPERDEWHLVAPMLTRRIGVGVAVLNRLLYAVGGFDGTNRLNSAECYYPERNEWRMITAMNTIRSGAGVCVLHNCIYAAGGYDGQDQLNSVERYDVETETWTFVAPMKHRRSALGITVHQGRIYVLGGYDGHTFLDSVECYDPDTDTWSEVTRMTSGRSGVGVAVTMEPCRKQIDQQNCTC
EBNA-1 inhibitor – blocks EBNA-1 binding to DNA; actives 0.34% (n = 300,000); inhibition, % at 14.8 µM; EBNA-1 DNA binding, fluorescence polarization; in the data active means inhibition above about 28%
E coli Lon conf – confirmation of E. coli Lon protease inhibitors; actives 31% (n = 1,400); purified E. coli Lon, fluorescence polarization; inhibition, % at 7.94 µM; shares compounds with eLon inh; in the data active means inhibition above about 16%;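 further: 0% = enzyme with probe and DMSO and 100% = no enzyme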
* = called active by the depositor; ? = inconclusive; . = no result given; + = active, no number.

SMILES | ZTA counter | eLon inh | LANA DNA inh | Keap1-Nrf2 PPI | EBNA-1 inhibitor | E coli Lon conf
Cc1cc2cc(CNC(=S)Nc3ccc(OC(F)(F)F)cc3)ccc2n1C | 7.6 | 19.1* | 0.3 | 3.0 | -6.5 | 19.1*
COc1ccc(CCNC(=O)C(C)SCc2ccccc2)cc1 (centres undefined) | 12.2 | 19.1* | -1.7 | -3.1 | 6.4 | -5.0
COC(=O)c1ccc(N2C(c3cc(OC)cc(OC)c3)=Cc3ccc(-c4cccnc4)cc3C2CC(=O)C2CC2)cc1 (centres undefined) | . | 1.9 | . | . | . | .
C=CCN1C=C2C(=O)C(C)(OC(=O)c3ccc(OC)cc3)C(=O)C(c3ccco3)=C2C=C1CCCC (centres undefined) | -5.6 | 41.5* | -1.7 | 0.0 | -5.0 | 9.1
Clc1cccc(-c2nc3ccc(Cl)cn3c2Cc2ccsc2)c1 | . | 19.6* | . | . | . | 112.7*
COc1cc(/C=N/NC(=O)COc2ccc(-n3cnnn3)cc2)ccc1OCC(N)=O | 3.5 | 21.8* | 1.0 | -3.8 | -4.2 | -3.3
O=C(CCC(=O)NNC(=O)COc1ccccc1)NCc1ccccc1 | -6.8 | -8.4 | 0.1 | 2.1 | -5.8 | .
CCOC(=O)C(NCc1ccc(F)cc1)(NC(=O)c1ccccc1)C(F)(F)F (centres undefined) | 5.9 | -6.4 | -0.8 | 1.3 | 2.9 | .
CCCCn1c(N)c(N(CCC(C)C)C(=O)C2=COCCO2)c(=O)[nH]c1=O | -5.0 | 36.2* | 0.5 | 1.9 | 1.6 | 4.5
Cc1cccc(S(=O)(=O)N2CN(Cc3ccco3)c3nc4ccccc4nc32)c1 | 3.6 | 59.5* | 4.2 | -7.3 | -7.8 | -12.7
CC(C)CN(C(=O)Cn1c(Cl)nc2c1c(=O)n(C)c(=O)n2C)C1CCS(=O)(=O)C1 (centres undefined) | 3.7 | 16.4* | 0.3 | -0.7 | 8.8 | 0.1
CCOC(=O)c1c(C)oc2ccc(O)c(CN(C)C)c12 | -11.6 | -0.8 | -2.0 | 3.5 | 8.0 | .
CC(=O)Nc1ccc(S(=O)(=O)NCc2ccc3[nH]c(C)cc3c2)cc1 | 1.9 | 19.4* | 1.4 | -4.0 | 1.5 | 7.3
O=C(Cc1cccs1)NCCn1ccc2ccccc21 | 1.0 | 18.7* | 2.5 | 0.9 | 0.1 | -4.6
O=c1cc(-c2ccc(O)cc2)oc2c(-c3c(O)cc(O)c4c(=O)cc(-c5ccc(O)cc5)oc34)c(O)cc(O)c12 | . | 6.9 | 0.9 | -2.9 | . | .
CCOc1ccccc1C(=O)Nc1nnc(Cc2ccc(OC)c(OC)c2)s1 | 10.0 | 0.6 | 0.1 | -4.0 | 0.8 | .
O=C(Nc1ccc(OCC(=O)N2CCOCC2)cc1)c1ccccc1Cl | 5.4 | 21.9* | 1.0 | -5.4 | 9.8 | -0.3
COc1ccccc1CNC(=O)COC(=O)/C=C/c1ccc2ccccc2n1 | . | 1.8 | -0.7 | -0.1 | . | .
CC(=O)Nc1ccc(S(=O)(=O)NCc2ccc(C)cc2)cc1 | -2.1 | 4.6 | 1.3 | -6.5 | -1.8 | .
CCOc1ccc(NC(=S)NNC(=S)Nc2cccc(C(F)(F)F)c2)cc1 | 8.8 | 3.3 | 0.9 | 3.4 | 9.5 | .
NC(=O)CN1C(=O)C(=O)N(Cc2ccc(Cl)cc2)C1=O | -6.8 | -6.0 | -1.4 | -2.2 | -3.0 | .
O=C(NCc1ccccc1)C1CC(=O)N(c2ccc(OCC(=O)N3CCOCC3)cc2)C1 (centres undefined) | 7.7 | -2.2 | 0.8 | -6.7 | 4.3 | .
O=C(NCCN1CCOCC1)c1cc(S(=O)(=O)NCCCN2CCCC2=O)ccc1Cl | 15.3 | 40.1* | 0.5 | -0.8 | 7.9 | 9.9
CC(=O)c1c(C)[nH]c(C(=O)COC(=O)c2ccc(Cl)nc2)c1C | 2.3 | -3.2 | -4.6 | 1.1 | . | .
CN(Cc1ccccc1)S(=O)(=O)c1ccc(Cl)c(C(=O)NCc2ccncc2)c1 | -7.0 | -5.0 | -0.6 | 0.8 | -0.9 | .
SMILES | ZTA counter | eLon inh | LANA DNA inh | Keap1-Nrf2 PPI | EBNA-1 inhibitor | E coli Lon conf
C#CCN1c2ccccc2Sc2cccnc21 | 13.6 | 165.5* | -0.3 | -2.2 | 6.2 | 20.8*
COc1cccc(NC(=S)NCc2ccc3c(c2)cc(C)n3C)c1 | . | 9.1 | 0.9 | -0.8 | . | .
CCOC(=O)C1=CNS(=O)(=O)NC1c1ccc(Br)cc1F (centres undefined) | . | -4.7 | 2.0 | 1.9 | . | .
CCOc1ccccc1N(C(=O)c1ccco1)C(C(=O)NC1CCCC1)c1cccs1 (centres undefined) | -3.7 | 7.4 | -0.6 | -3.8 | -6.5 | .
Cc1ccc(S(=O)(=O)N2CCN(CC(=O)NCC3(N4CCOCC4)CCCCC3)CC2)cc1 | . | 3.7 | -0.1 | 2.2 | . | .
O=C(Cn1cnc2ccccc2c1=O)N1CCN(S(=O)(=O)c2ccc(F)cc2)CC1 | -5.1 | -11.0 | 0.0 | 2.4 | . | .
CCN(CC)S(=O)(=O)c1ccc(N2CCCC2)c(NC(=O)CN2C(=O)NC3(CCCC3)C2=O)c1 | 21.4 | 21.8* | -0.1 | 0.2 | 8.7 | -4.1
Cc1cn([C@H]2C[C@H](O)[C@@H](/C=C/C(=O)NCCc3ccc4c(c3)OCO4)O2)c(=O)[nH]c1=O | . | -3.2 | . | . | . | .
CC(=O)[C@@]1(O)Cc2c(O)c3c(c(O)c2[C@H](O[C@H]2C[C@H](N)[C@H](O)[C@H](C)O2)C1)C(=O)c1ccccc1C3=O | . | + | . | . | . | +
COc1ccc(N2CCN(C(=O)CN3C(=O)c4ccccc4S3(=O)=O)CC2)cc1 | -6.5 | 19.8* | 0.2 | -5.6 | -2.3 | -7.5
COc1ccc(Nc2nc3cc(-c4ccccc4C)sc3c(=O)n2C)cc1OC | . | -1.2 | . | . | . | .
CCCc1ccc2oc(C(=O)NCCc3cnn(C)c3)c(C)c2c1 | 2.5 | 19.3* | 0.9 | -3.7 | -1.0 | -3.5
O=C1c2ccccc2C(=O)c2c1cccc2N(CCO)CCO | -18.3 | 27.2* | 6.2 | 2.8 | -2.5 | 19.9*
CCC(=O)NC(c1cc(Cl)c2ccccc2c1O)C1CC1 (centres undefined) | 2.0 | 20.9* | 2.3 | 2.3 | . | -6.1
CCCc1ccc2oc(C(=O)NCCc3nc(C(=O)OCC)cs3)c(C)c2c1 | . | -8.2 | -0.3 | 4.1 | . | .
O=C(Nc1ccccc1)c1ccc(-c2ccc([N+](=O)[O-])cc2)o1 | -1.6 | 29.9* | 0.1 | 2.3 | -13.9 | -4.9
CCc1ccc(NC(=O)c2ccc3c(=O)n4c(nc3c2)CCCCC4)cc1 | -3.5 | 0.7 | -0.8 | 1.8 | -7.8 | .
COc1ccc(CCNC(=S)N2CCN(S(=O)(=O)c3ccccc3)CC2)cc1 | -6.8 | -2.3 | -0.8 | 4.0 | -6.6 | .
COc1ccc(NC(=O)Nc2cc(C)cc(C)c2)cn1 | -0.1 | 28.6 | 14.9 | 5.5 | -9.7 | .
C#CCOCCOCCOCCNc1nc(N2CCN(C(=O)CCCCCCCCCCNC(=O)Cn3cc(C[C@@H](C)O)nn3)CC2)nc(N2CCN(C(=O)CCCCCCCCCCNC(=O)[C@H](CCCCN)n3cc(CCCC(=O)O)nn3)CC2)n1 | -2.1 | -14.4 | -2.8 | -11.5 | 3.3 | .
O=C(Nc1ccc(N2CCCCCC2)cc1)c1ccccc1Cl | 18.2 | 18.8* | 1.3 | -6.1 | 4.2 | 0.1
Cc1cc2cc(CNS(=O)(=O)c3ccc4ccccc4c3)ccc2n1C | 8.0 | 16.3* | 1.9 | 1.2 | 0.2 | 11.8
COc1ccc(S(=O)(=O)N(C)CC(=O)N2CCCC2)cc1OC | -15.2 | -4.0 | -0.4 | 4.5 | -5.0 | .
O=C1CCCc2ccccc2N1Cc1ccc(Cl)cc1Cl | 0.3 | 18.0* | -1.0 | -3.8 | 0.7 | -0.6
CCCCC(=O)N(C)c1c(CC)nc2c(OCC(=O)N3CCOCC3)cccn12 | . | 5.7 | . | . | . | .
